# Source: paper PMC7862700, “An all-to-all approach to the identification of sequence-specific readers for epigenetic DNA modifications on cytosine”
# How the values were obtained:
# Assay in all cases: DAPPL (digital affinity profiling via proximity ligation, sequencing); 10 mM Tris-HCl pH 7.5, 50 mM NaCl, 1 mM DTT, 4% glycerol, room temperature, 30 min; GST-TFs on glutathione beads, 16-mer random dsDNA library, 0.1% formaldehyde crosslink after washing; high values mean tight binding
# [1] = biological target: T1, FLI1 (Homo sapiens, UniProt Q01543 1-452); details: protein: recombinant; tags: N-terminal GST; dsDNA, one strand shown
# T1 sequence: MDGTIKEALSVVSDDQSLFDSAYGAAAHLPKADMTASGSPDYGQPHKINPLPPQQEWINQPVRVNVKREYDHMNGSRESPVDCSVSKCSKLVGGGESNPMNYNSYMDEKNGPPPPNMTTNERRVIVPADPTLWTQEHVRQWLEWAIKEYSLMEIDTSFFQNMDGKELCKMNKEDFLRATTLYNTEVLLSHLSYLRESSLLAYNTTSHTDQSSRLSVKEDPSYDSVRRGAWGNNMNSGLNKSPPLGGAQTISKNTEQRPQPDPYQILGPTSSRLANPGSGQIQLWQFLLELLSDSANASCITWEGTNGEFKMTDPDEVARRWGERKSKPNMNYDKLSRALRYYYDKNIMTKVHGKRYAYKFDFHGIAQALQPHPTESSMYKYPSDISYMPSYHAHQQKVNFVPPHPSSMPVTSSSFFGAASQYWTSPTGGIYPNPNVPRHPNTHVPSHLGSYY
# Method in brief: (§1)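 After expression in yeast as GST fusions, human transcription factors were bound to glutathione beads, DNA-barcoded and mixed with a tag-only sample. The pools were incubated with 200 nmole of a 16-mer random double-stranded DNA library in Tris/NaCl/DTT/glycerol buffer (30 min, room temperature), washed and crosslinked with 0.1% formaldehyde. Proximity ligation with BsaI/T4 ligase ran for 1 h at 37 °C, before PCR amplification and sequencing on an Illumina NextSeq500. Binding signal is a hexamer's read frequency for a factor divided by its frequency for the tag-only sample.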
# [2] = biological target: T2, ELK1 (Homo sapiens, UniProt P19419 1-428); details: protein: recombinant; tags: N-terminal GST; dsDNA, one strand shown
# T2 sequence: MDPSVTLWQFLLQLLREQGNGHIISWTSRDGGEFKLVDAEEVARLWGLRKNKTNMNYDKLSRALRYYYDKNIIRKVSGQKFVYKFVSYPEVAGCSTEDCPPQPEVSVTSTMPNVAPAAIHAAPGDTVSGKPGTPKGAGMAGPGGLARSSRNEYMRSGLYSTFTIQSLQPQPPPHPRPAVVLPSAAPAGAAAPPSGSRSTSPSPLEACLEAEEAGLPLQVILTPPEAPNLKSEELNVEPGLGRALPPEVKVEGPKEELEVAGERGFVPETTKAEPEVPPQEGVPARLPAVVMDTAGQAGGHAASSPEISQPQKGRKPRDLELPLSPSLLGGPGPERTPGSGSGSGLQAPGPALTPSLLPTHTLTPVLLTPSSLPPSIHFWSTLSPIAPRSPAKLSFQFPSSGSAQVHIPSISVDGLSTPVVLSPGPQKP
# Method in brief: as §1
# [3] = biological target: T3, GABPA (Homo sapiens, UniProt Q06546 1-454); details: protein: recombinant; tags: N-terminal GST; dsDNA, one strand shown
# T3 sequence: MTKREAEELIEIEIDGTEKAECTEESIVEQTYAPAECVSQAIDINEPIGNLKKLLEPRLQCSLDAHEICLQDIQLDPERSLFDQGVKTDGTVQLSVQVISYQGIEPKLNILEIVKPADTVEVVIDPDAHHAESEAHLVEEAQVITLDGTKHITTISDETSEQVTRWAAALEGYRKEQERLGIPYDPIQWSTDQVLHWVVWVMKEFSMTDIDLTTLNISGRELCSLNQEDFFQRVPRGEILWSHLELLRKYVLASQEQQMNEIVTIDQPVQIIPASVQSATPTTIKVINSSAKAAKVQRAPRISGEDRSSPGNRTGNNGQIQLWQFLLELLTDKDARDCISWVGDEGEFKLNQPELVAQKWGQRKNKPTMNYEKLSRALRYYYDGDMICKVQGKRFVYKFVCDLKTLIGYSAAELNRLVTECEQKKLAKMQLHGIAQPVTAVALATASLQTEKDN
# Method in brief: as §1
# [4] = biological target: T4, ERG (Homo sapiens, UniProt P11308 1-479); details: protein: recombinant; tags: N-terminal GST; dsDNA, one strand shown
# T4 sequence: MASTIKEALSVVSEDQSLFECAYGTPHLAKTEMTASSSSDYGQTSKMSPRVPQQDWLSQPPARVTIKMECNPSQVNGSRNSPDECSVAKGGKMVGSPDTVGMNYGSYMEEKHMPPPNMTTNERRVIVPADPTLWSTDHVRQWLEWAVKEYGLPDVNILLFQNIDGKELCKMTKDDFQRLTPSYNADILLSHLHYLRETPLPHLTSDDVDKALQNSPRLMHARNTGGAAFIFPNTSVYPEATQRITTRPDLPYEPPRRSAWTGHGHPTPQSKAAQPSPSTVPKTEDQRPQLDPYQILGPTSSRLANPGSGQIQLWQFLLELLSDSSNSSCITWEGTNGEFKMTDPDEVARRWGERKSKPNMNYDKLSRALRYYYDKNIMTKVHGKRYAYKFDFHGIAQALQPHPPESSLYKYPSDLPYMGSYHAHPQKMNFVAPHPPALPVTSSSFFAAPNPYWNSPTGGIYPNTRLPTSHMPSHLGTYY
# Method in brief: as §1
# [5] = biological target: ELF1 (Homo sapiens, UniProt P32519 1-619); details: protein: recombinant; tags: N-terminal GST; dsDNA, one strand shown
# ELF1, sequence (P32519 whole entry): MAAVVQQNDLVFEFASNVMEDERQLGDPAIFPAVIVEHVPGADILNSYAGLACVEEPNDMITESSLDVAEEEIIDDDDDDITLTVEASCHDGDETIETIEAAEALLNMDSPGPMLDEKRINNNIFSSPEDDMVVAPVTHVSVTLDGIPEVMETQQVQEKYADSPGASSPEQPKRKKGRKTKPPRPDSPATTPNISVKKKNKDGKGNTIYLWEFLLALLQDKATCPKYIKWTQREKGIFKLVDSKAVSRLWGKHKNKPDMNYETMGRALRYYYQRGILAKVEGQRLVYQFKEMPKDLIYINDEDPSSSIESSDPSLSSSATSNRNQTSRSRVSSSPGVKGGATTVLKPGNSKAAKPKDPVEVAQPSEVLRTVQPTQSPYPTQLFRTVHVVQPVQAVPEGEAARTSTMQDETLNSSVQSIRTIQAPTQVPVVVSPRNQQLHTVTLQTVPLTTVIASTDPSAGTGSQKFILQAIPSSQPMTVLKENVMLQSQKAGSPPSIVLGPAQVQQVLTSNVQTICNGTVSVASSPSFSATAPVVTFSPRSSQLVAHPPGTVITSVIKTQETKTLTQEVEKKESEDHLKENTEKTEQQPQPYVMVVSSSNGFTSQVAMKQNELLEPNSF
# Method in brief: as §1
# [6] = biological target: T5, EHF (Homo sapiens, UniProt Q9NZC4 1-300); details: protein: recombinant; tags: N-terminal GST; dsDNA, one strand shown
# T5 sequence: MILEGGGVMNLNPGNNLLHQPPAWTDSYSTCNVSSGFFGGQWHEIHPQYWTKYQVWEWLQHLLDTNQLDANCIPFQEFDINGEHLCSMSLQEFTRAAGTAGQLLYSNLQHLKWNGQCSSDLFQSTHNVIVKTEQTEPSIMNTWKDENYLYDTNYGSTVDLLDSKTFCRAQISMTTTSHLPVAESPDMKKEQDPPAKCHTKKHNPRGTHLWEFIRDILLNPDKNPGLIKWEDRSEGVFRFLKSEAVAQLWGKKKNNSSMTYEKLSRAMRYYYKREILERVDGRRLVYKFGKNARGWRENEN
# Method in brief: as §1
# [7] = biological target: SPI1 (Homo sapiens, UniProt P17947 1-270); details: protein: recombinant; tags: N-terminal GST; dsDNA, one strand shown
# Method in brief: as §1
# [8] = biological target: SPIB (Homo sapiens, UniProt Q01892 1-262); details: protein: recombinant; tags: N-terminal GST; dsDNA, one strand shown
# SPIB, sequence (Q01892 whole entry): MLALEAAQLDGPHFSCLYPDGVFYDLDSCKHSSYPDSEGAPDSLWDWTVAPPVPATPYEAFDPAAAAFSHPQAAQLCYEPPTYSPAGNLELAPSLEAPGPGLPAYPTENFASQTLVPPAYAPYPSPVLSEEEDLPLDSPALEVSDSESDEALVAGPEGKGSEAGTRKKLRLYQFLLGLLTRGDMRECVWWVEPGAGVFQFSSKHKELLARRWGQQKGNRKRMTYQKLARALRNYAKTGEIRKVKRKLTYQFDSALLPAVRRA
# Method in brief: as §1
# [9] = biological target: T6, ELK3 (Homo sapiens, UniProt P41970 1-407); details: protein: recombinant; tags: N-terminal GST; dsDNA, one strand shown
# T6 sequence: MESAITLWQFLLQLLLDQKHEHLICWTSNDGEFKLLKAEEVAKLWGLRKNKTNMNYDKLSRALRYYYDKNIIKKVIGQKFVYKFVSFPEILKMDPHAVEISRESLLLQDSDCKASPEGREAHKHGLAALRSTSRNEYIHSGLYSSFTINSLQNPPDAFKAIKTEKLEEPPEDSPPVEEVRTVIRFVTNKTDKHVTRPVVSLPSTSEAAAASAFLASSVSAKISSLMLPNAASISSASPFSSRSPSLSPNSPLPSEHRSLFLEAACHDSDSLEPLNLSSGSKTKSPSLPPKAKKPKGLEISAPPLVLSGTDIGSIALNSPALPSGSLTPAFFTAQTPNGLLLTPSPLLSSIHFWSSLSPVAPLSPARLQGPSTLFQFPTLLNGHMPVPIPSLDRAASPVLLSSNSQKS
# Method in brief: as §1
# [10] = biological target: T7, FEV (Homo sapiens, UniProt Q99581 1-238); details: protein: recombinant; tags: N-terminal GST; dsDNA, one strand shown
# T7 sequence: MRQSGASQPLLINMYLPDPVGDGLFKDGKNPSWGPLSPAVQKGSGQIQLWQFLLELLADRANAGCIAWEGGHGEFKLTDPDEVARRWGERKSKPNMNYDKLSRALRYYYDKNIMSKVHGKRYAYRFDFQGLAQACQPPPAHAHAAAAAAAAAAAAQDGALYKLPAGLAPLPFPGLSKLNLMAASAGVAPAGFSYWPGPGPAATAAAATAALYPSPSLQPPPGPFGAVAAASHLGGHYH
# Method in brief: as §1
# [11] = biological target: ETV5 (Homo sapiens, UniProt P41161 1-510); details: protein: recombinant; tags: N-terminal GST; dsDNA, one strand shown
# ETV5, sequence (P41161 whole entry): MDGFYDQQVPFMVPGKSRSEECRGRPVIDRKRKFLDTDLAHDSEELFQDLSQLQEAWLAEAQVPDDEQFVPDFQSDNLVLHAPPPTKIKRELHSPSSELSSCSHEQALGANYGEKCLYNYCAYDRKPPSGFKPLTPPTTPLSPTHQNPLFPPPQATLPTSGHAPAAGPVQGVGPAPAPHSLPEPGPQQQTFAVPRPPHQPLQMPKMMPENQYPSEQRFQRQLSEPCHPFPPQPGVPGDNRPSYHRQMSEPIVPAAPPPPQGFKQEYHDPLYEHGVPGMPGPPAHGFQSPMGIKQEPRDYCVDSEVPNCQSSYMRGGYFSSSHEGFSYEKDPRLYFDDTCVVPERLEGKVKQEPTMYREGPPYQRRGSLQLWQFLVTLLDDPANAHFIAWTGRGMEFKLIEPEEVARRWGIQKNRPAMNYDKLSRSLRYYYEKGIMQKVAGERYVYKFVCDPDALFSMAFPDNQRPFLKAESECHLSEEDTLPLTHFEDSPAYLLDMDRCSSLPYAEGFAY
# Method in brief: as §1
# [12] = biological target: HSF1 (Homo sapiens, UniProt Q00613 1-529); details: protein: recombinant; tags: N-terminal GST; chain copies: 3; dsDNA, one strand shown
# HSF1, sequence (Q00613 whole entry): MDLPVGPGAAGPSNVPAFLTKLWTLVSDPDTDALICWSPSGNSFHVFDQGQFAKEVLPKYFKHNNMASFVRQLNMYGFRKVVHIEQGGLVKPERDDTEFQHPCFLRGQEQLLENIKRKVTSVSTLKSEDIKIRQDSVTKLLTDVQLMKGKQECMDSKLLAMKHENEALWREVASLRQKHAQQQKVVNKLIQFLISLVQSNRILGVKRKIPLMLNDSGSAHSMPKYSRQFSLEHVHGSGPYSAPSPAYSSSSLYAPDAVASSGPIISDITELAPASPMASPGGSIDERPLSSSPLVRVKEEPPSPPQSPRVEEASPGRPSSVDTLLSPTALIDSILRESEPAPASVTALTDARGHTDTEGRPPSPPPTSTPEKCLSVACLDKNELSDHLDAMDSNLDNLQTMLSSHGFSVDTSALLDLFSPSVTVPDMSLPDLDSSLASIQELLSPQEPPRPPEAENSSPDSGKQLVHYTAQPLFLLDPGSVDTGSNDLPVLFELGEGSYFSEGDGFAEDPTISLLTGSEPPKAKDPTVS
# Method in brief: as §1
# [13] = biological target: T8, SPIC (Homo sapiens, UniProt Q8N5J4 1-248); details: protein: recombinant; tags: N-terminal GST; dsDNA, one strand shown
# T8 sequence: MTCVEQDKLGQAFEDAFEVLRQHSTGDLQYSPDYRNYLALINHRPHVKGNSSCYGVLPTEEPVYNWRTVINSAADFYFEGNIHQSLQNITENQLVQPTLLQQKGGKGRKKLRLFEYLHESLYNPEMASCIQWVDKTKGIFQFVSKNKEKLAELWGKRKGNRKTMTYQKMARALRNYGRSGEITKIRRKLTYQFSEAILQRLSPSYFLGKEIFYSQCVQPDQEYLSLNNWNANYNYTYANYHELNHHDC
# Method in brief: as §1
# [14] = biological target: ELF4 (Homo sapiens, UniProt Q99607 1-663); details: protein: recombinant; tags: N-terminal GST; dsDNA, one strand shown
# ELF4, sequence (Q99607 whole entry): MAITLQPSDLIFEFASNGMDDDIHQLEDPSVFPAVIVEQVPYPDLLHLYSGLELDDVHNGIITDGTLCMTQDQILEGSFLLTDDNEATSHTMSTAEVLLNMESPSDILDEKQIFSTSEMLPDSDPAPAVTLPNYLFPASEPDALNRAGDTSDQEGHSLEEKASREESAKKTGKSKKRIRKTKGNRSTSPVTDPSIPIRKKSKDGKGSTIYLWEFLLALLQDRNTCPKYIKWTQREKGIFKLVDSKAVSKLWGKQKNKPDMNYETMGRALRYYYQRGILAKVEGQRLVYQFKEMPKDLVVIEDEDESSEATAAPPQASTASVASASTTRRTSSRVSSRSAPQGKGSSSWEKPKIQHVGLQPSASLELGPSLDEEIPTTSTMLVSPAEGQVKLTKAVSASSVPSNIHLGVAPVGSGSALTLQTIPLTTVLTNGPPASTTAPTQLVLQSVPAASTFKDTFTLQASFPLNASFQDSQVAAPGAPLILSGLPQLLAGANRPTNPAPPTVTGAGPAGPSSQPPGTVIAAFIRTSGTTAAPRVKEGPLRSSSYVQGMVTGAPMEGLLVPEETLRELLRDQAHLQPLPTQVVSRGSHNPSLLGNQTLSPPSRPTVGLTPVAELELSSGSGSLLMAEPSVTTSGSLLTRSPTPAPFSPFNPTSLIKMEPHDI
# Method in brief: as §1
# [15] = biological target: T9, ELK4 (Homo sapiens, UniProt P28324-2 1-405); details: protein: recombinant; tags: N-terminal GST; dsDNA, one strand shown
# T9 sequence: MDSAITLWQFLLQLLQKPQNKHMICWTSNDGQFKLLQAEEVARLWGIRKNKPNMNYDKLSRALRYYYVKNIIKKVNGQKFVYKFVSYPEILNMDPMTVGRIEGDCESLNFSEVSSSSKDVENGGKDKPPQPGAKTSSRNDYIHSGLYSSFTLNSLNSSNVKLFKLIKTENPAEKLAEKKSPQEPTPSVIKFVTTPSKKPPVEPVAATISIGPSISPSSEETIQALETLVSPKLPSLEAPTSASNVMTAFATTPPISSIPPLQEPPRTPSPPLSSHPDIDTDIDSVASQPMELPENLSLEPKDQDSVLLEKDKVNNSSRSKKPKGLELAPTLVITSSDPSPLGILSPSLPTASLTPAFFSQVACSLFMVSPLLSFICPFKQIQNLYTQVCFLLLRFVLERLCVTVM
# Method in brief: as §1
# [16] = biological target: T10, ETV2 (Homo sapiens, UniProt O00321 1-342); details: protein: recombinant; tags: N-terminal GST; dsDNA, one strand shown
# T10 sequence: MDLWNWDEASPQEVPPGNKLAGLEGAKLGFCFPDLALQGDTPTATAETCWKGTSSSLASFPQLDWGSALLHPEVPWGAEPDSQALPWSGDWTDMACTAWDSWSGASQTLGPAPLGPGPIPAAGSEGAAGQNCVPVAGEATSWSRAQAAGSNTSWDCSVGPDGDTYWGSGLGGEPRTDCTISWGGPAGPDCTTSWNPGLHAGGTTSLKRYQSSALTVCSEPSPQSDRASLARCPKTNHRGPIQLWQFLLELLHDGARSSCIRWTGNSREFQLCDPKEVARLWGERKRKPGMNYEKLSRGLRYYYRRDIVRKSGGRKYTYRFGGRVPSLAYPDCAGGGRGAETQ
# Method in brief: as §1
# [17] = biological target: T11, ELF3 (Homo sapiens, UniProt P78545 1-371); details: protein: recombinant; tags: N-terminal GST; dsDNA, one strand shown
# T11 sequence: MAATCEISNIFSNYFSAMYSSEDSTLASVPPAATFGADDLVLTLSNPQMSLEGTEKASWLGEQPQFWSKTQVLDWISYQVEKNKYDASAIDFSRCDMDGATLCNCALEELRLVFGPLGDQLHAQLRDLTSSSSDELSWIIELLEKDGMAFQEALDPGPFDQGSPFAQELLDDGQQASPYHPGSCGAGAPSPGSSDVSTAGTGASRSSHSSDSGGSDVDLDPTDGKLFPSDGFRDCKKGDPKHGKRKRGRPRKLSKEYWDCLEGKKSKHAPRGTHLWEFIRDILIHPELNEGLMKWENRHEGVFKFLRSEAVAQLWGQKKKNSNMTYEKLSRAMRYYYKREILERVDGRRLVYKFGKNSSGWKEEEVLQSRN
# Method in brief: as §1
# [18] = biological target: CRX (Homo sapiens, UniProt O43186 1-299); details: protein: recombinant; tags: N-terminal GST; dsDNA, one strand shown
# CRX, sequence (O43186 whole entry): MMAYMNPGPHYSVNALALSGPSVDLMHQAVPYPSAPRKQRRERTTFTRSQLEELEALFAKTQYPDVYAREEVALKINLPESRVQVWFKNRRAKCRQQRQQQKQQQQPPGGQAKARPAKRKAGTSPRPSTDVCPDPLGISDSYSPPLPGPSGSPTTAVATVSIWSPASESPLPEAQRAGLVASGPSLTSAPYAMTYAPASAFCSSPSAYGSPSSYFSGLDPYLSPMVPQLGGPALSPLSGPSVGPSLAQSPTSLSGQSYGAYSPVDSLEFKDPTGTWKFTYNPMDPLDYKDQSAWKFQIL
# Method in brief: as §1
# [19] = biological target: ETV1 (Homo sapiens, UniProt P50549 1-477); details: protein: recombinant; tags: N-terminal GST; dsDNA, one strand shown
# ETV1, sequence (P50549 whole entry): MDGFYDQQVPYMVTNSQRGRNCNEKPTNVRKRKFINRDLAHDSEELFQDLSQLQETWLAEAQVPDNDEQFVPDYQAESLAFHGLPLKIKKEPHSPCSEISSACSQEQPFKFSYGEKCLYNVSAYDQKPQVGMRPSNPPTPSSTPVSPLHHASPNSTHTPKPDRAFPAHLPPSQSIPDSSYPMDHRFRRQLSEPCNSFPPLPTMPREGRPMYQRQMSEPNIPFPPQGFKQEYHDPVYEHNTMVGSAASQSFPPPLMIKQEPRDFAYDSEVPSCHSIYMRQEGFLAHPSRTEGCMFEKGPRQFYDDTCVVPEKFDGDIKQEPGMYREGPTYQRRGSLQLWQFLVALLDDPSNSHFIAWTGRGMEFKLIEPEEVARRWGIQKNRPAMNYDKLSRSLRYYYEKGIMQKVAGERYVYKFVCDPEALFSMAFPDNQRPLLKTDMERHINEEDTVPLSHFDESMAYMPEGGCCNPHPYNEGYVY
# Method in brief: as §1
sequence,measurement,setting,value
GATGCT,binding signal,[1],"1.18 fold enrichment (6-mer frequency, TF over GST control)"
same,binding signal,[2],"1.11 fold enrichment (6-mer frequency, TF over GST control)"
same,binding signal,[3],"1.14 fold enrichment (6-mer frequency, TF over GST control)"
same,binding signal,[4],"1.12 fold enrichment (6-mer frequency, TF over GST control)"
same,binding signal,[5],"1.12 fold enrichment (6-mer frequency, TF over GST control)"
same,binding signal,[6],"1.25 fold enrichment (6-mer frequency, TF over GST control)"
same,binding signal,[7],"1.23 fold enrichment (6-mer frequency, TF over GST control)"
same,binding signal,[8],"1.22 fold enrichment (6-mer frequency, TF over GST control)"
same,binding signal,[9],"1.2 fold enrichment (6-mer frequency, TF over GST control)"
same,binding signal,[10],"1.23 fold enrichment (6-mer frequency, TF over GST control)"
same,binding signal,[11],"1.29 fold enrichment (6-mer frequency, TF over GST control)"
same,binding signal,[12],"1.13 fold enrichment (6-mer frequency, TF over GST control)"
same,binding signal,[13],"1.35 fold enrichment (6-mer frequency, TF over GST control)"
same,binding signal,[14],"1.26 fold enrichment (6-mer frequency, TF over GST control)"
same,binding signal,[15],"1.28 fold enrichment (6-mer frequency, TF over GST control)"
same,binding signal,[16],"1.18 fold enrichment (6-mer frequency, TF over GST control)"
same,binding signal,[17],"1.3 fold enrichment (6-mer frequency, TF over GST control)"
same,binding signal,[18],"1.06 fold enrichment (6-mer frequency, TF over GST control)"
same,binding signal,[19],"1.27 fold enrichment (6-mer frequency, TF over GST control)"
